Activity calls are given as the source filed them.
Experiment: resazurin metabolic signal in HepG2 cells – cell-based, resazurin fluorescence, 24 h, PK04 Diversity Set, profiling panel (AID 1172); further: test concentration not given here
Conditions: HepG2 viability, higher = more signal

| Compound | z-score |
| --- | --- |
| COCCOC(=O)N1C(=O)[C@@]2(c3cc(C#Cc4ccc(OC)cc4)ccc31)[C@H](c1ccc(OCCO)cc1)N1[C@H](c3ccccc3)[C@H](c3ccccc3)OC(=O)[C@H]1[C@@H]2C(=O)NC[C@H](O)c1ccccc1 | -0.234 |
| O=C1O[C@H](c2ccccc2)[C@H](c2ccccc2)N2[C@H]1[C@@H](C(=O)N1CCN(c3ncccn3)CC1)[C@]1(C(=O)Nc3ccc(C#CCCO)cc31)[C@H]2c1ccc(O)cc1 | 0.0071 |
| O=C1C[C@@](C(=O)O)(c2ccc([N+](=O)[O-])cc2)[C@@H](c2ccc(CO)cc2)N1C1CCCCC1 | -0.562 |
| CN(C)CCCNC(=O)[C@@]1(C)c2ccccc2C(=O)N(Cc2ccc(OC(F)(F)F)cc2)[C@H]1c1ccc(CO)cc1 | -0.732 |
| COCCOC(=O)N1C(=O)[C@@]2(c3cc(C#CCCO)ccc31)[C@H](c1ccc(OCCO)cc1)N1[C@H](c3ccccc3)[C@H](c3ccccc3)OC(=O)[C@H]1[C@@H]2C(=O)N1CCCCCCC1 | -0.21 |
| C#CCN1[C@@H](Cc2ccccc2)C(=O)O[C@H](Cc2ccccc2)[C@@H]1/C=C/C1CC1 | 0.642 |
| CC(C)C[C@@H]1NC(=O)[C@@H]2C[C@H](C(=O)NCCCCCCNC(=O)CS)[C@H](c3cccc(OCCO)c3)N2C1=O | -0.889 |
| CCCCCC1=C2CNC(CC(C)C)(C(=O)OC)C=C2C(C)C1=O (stereo not given) | -0.97 |

Experiment: budding yeast growth changes without added modifier – OD600, strain BY4716, 24 h, basal condition, primary screen (AID 1173)
Conditions: S. cerevisiae BY4716 growth, OD600, 24 h; higher = more signal, called active from +8 up or from −8 down

| Compound | z-score |
| --- | --- |
| COC(=O)[C@H](Cc1ccc(O)cc1)N[C@@H](/C=C/C1CC1)[C@H](O)Cc1ccccc1 | -3.58 (inactive) |
| COc1ccc(CCNC(=O)[C@@H]2c3ccccc3C(=O)N(Cc3ccccc3OC)[C@H]2c2ccc(CO)cc2)cc1 | 0.528 (inactive) |
| COc1ccc(C(=O)Nc2cccc(CN3C(=O)[C@]4(O[C@H](CC(=O)N5Cc6ccccc6C[C@H]5CO)[C@@H]([Si](C)(C)c5ccc(OC)cc5)[C@@H]4C)c4ccccc43)c2)cc1 | 1.49 (inactive) |
| C=CCN1Cc2ccccc2[C@H]2OC(c3ccc(OCCCO)cc3)=N[C@@]2(CCS(=O)(=O)c2ccccc2)C1=O | 1.11 (inactive) |
| C=CCOC(=O)[C@H]1[C@@H]2C(=O)O[C@@H](c3ccccc3)[C@@H](c3ccccc3)N2[C@@H](c2ccc(OCCOC(=O)[C@H]3C[C@H]4C(=O)N[C@@H](CC(C)C)C(=O)N4[C@H]3c3ccc(O)cc3)cc2)[C@]12C(=O)Nc1ccccc12 | 1.1 (inactive) |
| CC1CC/C=C\[C@H]2OC34C=CCN(Cn5nnc6ccccc65)C(=O)[C@H]3N(CCCCCCO)C(=O)[C@@H]4C2C(=O)O1 (stereo not given in full) | -0.705 (inactive) |
| [N-]=[N+]=Nc1ccccc1C[C@@]1(C(=O)NCc2ccccc2)N=C(c2ccc(OCCCO)cc2)O[C@@H]1c1ccccc1N=[N+]=[N-] | -0.353 (inactive) |
| Cc1ccc(S[C@]2(C(=O)NCCCN(C)C)CC(=O)N(C3Cc4ccccc4C3)[C@@H]2c2ccc(CO)cc2I)cc1 | -3.43 (inactive) |
| CC(C)N1C(=O)c2ccccc2[C@](C)(C(=O)NCC(F)(F)F)[C@@H]1c1ccc(CO)cc1 | -1.3 (inactive) |
| CN(C)CCCC[C@@H]1NC(=O)[C@H]2C[C@@H](C(=O)O)[C@@H](c3ccc(O)cc3)N2C1=O | -1.23 (inactive) |
| O=C1[C@@H]2[C@@H](CC(COc3ccccc3)=C([C@H](O)CCc3ccccc3)[C@@H]2CO)C(=O)N1Cc1ccccc1 | -0.0733 (inactive) |
| C=C(CCCC)/C(=C/C[C@H](OC(=O)c1ccncc1)c1ccccc1OCCO)c1cc(C(=O)OC)ccc1OC | 0.431 (inactive) |
| CC(C)NC(=O)[C@@]1(C)c2ccccc2C(=O)N(Cc2ccccc2)[C@H]1c1ccc(CO)cc1 | -0.177 (inactive) |
| COc1ccc(C#Cc2ccc3c(c2)[C@]2(C(=O)N3)[C@H](C(=O)O)[C@H]3C(=O)O[C@H](c4ccccc4)[C@H](c4ccccc4)N3[C@@H]2c2ccccc2OCCO)cc1 | 0.0196 (inactive) |
| CCCCCCc1nc(Cc2cc(OC)c(OC)c(OC)c2)cc2c1[Si](C(C)C)(C(C)C)O[C@H]2c1ccccc1 | 1.12 (inactive) |
| O=C1C[C@@](C(=O)NCc2ccccc2)(c2ccc([N+](=O)[O-])cc2)[C@@H](c2ccc(CO)cc2)N1C1CCCCC1 | -0.517 (inactive) |
| O=C(NCc1ccccc1)[C@@H]1c2ccccc2C(=O)N(Cc2cc(C(F)(F)F)cc(C(F)(F)F)c2)[C@H]1c1ccc(CO)cc1 | -0.247 (inactive) |
